# Laboratory results taken from PubChem BioAssay.
# Where “and” joins values, the source holds several entries; their conditions need not be identical. Equal values may be shown once. Records with an inconclusive call do not appear. Calls of active or inactive are those of the source. Unless noted, the limit is not given here; nearly all actives have AC50 up to about 26 µM.
# What was measured:
# [1] = differential killing of epithelial or mesenchymal cells, primary screen, imaging, PC-3E GFP, TEM4-18 mCherry, co-culture (AID 1345086;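 active = compounds killing one labelled cell type while sparing the other, by normalised counts and ratio limits, not self-fluorescent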;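 as to all read-outs here: cells exposed to compound for 72 h before imaging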;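 as to red/green cell ratio (normalised): normalised mesenchymal count divided by normalised epithelial count so high means epithelial killing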); settings: imaging cell counts, at 1 µM; for red/green cell ratio (normalised): actives lie on both sides, counts scaled to control wells, 1 = unselective
# [2] = target: ATP-dependent translocase ABCB1 (Homo sapiens) (UniProt P08183); experiment: MDR1 (ABCB1) efflux transporter inhibition, cell-based (AID 377; in the data active = fluorescence slope change above about 50%); settings: MDR1-expressing cells, fluorescent substrate accumulation slope; stronger effect = higher value; concentration not given here
# Chain of ATP-dependent translocase ABCB1 (Homo sapiens) (P08183 whole entry, looked up): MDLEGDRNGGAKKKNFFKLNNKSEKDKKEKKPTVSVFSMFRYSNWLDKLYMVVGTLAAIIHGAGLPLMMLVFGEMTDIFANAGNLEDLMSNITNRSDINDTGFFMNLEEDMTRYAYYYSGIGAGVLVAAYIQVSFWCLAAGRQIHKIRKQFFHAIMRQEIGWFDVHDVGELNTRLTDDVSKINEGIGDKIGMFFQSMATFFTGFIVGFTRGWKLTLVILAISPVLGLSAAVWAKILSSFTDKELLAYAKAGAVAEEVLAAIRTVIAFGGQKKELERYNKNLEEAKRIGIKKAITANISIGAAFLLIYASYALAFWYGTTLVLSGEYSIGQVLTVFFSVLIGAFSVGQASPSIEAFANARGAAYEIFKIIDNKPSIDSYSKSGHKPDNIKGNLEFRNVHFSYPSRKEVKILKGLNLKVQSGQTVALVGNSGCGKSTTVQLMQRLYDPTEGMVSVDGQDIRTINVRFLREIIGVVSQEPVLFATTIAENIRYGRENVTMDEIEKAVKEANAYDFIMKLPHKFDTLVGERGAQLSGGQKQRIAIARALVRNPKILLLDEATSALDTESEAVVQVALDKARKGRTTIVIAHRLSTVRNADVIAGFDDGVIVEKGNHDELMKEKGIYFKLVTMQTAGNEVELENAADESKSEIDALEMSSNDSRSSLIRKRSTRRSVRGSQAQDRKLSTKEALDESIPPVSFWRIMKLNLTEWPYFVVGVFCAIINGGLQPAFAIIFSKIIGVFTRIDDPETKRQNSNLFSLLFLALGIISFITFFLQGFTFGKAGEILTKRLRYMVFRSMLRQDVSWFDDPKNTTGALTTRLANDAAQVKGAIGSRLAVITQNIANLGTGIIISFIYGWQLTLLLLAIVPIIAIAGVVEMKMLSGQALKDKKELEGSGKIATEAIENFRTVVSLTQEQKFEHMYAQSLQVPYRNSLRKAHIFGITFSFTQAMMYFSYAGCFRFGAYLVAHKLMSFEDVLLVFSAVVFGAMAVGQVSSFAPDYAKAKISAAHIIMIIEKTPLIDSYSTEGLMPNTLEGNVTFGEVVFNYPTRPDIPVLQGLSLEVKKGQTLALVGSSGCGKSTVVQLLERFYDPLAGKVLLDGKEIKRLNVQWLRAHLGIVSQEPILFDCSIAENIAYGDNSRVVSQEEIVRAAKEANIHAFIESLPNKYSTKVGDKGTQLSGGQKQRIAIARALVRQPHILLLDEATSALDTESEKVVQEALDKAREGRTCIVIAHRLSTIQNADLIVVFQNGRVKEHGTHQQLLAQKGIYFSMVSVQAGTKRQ
# [3] = growth inhibition of DIPG glioma cells, dose response, cell-based, SU-DIPG-XIII, MIPE5.0, CellTiter-Glo, qHTS (AID 1347064; cut-off not given, nearly all actives have AC50 up to about 23 µM;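 as to AC50: cells exposed to compound for 48 hours before the viability read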); settings: SU-DIPG-XIII viability, CellTiter-Glo ATP luminescence
# [4] = viability loss in pontine glioma line – cell-based, SU-DIPG-XXV, MIPE5.0, CellTiter-Glo, qHTS, dose response (AID 1347065); settings: CellTiter-Glo ATP luminescence;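 also: cells exposed to compound for 48 hours before ATP readout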
# [5] = SU-DIPG-VI glioma cell viability, MIPE4.0 library, CellTiter-Glo luminescence, qHTS (AID 1347066; cut-off not given, nearly all actives have AC50 up to about 30 µM;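 also: cells exposed to compound for 48 hours before readout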); settings: CellTiter-Glo ATP luminescence
# [6] = JHH-DIPG-1 glioma cell viability, MIPE5.0 library, CellTiter-Glo luminescence, qHTS (AID 1347067); settings: JHH-DIPG-1 glioma viability, CellTiter-Glo ATP luminescence;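 also: cells exposed to compound for 48 hours before readout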
# [7] = SU-DIPG-XXV glioma cell viability, MIPE5.0 library, qHTS (AID 1347068; cut-off not given, nearly all actives have IC50 up to about 30 µM;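 as to IC50: cells exposed to compound for 48 hours before viability readout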)
# [8] = polyglutamine-triggered caspase-3 activation inhibitors, cell-based (AID 1583); settings: polyglutamine-induced caspase-3 activation, cell assay; stronger effect = higher value;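 tested at 10 µM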
# [9] = circadian clock period modulators, cell-based, LOPAC library, luminescence reporter (AID 2774; call rule not given here;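 also: values are relative to mean of DMSO wells on each plate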); settings: circadian reporter cells, at 7 µM, actives lie on both sides
# [10] = tested on: Hepatitis C virus NS3 helicase; experiment: HCV NS3 helicase inhibitors, primary screen, biochemical, fluorescence polarization, LOPAC1280 library (AID 687035; in the data active = inhibition above about 37%); settings: Purified HCV NS3 helicase, Cy5-dT15 ssDNA binding fluorescence polarization; stronger effect = higher value; concentration not given here
# [11] = Cy5 fluorescence quenching or enhancement artefacts, artefact control for HCV NS3 helicase inhibitor project, biochemical, LOPAC1280 (AID 687037; call rule not given here); settings: Cy5-DNA-NS3h complex fluorescence interference counterscreen
# [12] = tested on: Aerobactin synthetase IucA (Klebsiella pneumoniae); experiment: IucA aerobactin synthetase inhibitors, biochemical, Tocris library, absorbance (AID 1345561; call rule not given here;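 also: 100% = enzyme without compound and 0% = no enzyme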); settings: purified IucA enzyme assay, absorbance (OD) read-out; stronger effect = lower value;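 tested at 8 µM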
# [13] = phospholipid biosynthesis inhibitors in animal cells, primary screen, cell-based, LOPAC library, screen 4 (AID 1347384; call rule not given here); settings: phospholipid biosynthesis inhibition screen, at 10 µM
# [14] = growth inhibition of DIPG glioma cells, dose response, cell-based, SU-DIPG-XVII, MIPE5.0, CellTiter-Glo, qHTS (AID 1347060); settings: SU-DIPG-XVII viability, CellTiter-Glo ATP luminescence;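 as to AC50: cells exposed to compound for 48 hours before viability readout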
# [15] = CRL2098 osteosarcoma cell growth inhibition, synergistic combos for chromothripsis tumors, BGB or cisplatin IC20 combos (AID 1671454; in the data active = inhibition above about 80%;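 also: cells exposed for 96 h before readout; 0% = vehicle DMSO and 100% = killing by high DMSO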); settings: CRL2098 osteosarcoma cells, drug combinations, stronger effect = higher value
# [16] = HD-MB03 medulloblastoma cell growth inhibition, synergistic combos for chromothripsis tumors, BGB or cisplatin IC20 combos (AID 1671455; in the data active = inhibition above about 83%;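 also: 0% = vehicle DMSO and 100% = high DMSO as cytotoxic control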); settings: HD-MB03 medulloblastoma cells, stronger effect = higher value
# [17] = UWB1.289 ovarian carcinoma cell growth inhibition, synergistic combos for chromothripsis tumors, BGB or cisplatin combos (AID 1671456; in the data active = inhibition above about 80%;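 also: cells exposed to compound for four days; 0% = vehicle DMSO and 100% = killing by high DMSO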); settings: UWB1.289 ovarian carcinoma cells, stronger effect = higher value
# [18] = LFS_MB_2R medulloblastoma cell growth inhibition, synergistic combos for chromothripsis tumors, cisplatin combos (AID 1671457; in the data active = inhibition above about 80%;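 also: cells exposed to compound for four days before readout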); settings: LFS_MB_2R medulloblastoma cells, stronger effect = higher value
# [19] = UWB1.289_BRCA1 ovarian cancer growth, cell-based, BGB or cisplatin combinations (AID 1671459; in the data active = inhibition above about 80%); settings: UWB1.289 BRCA1 ovarian carcinoma, drug combinations, stronger effect = higher value
# [20] = human astrocyte viability loss, single and combined drugs, cytotoxicity control for chromothriptic childhood tumor combination screen, cell-based, BGB or cisplatin IC20 combos (AID 1671460; in the data active = inhibition above about 80%;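 also: cells exposed to compounds for 96 hours before viability readout; 0% = vehicle and 100% = killing control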); settings: Human astrocytes, drug combinations, stronger effect = higher value
# [21] = measured here: epithelial PC-3E GFP cell survival
# [22] = measured here: mesenchymal TEM4-18 mCherry cell survival
compound,measurement,setting,value
CC(=O)O[C@H]1C[C@@H](OC(C)=O)C(C)(C)C2CC(=O)[C@]3(C)C(CC[C@@]4(C)[C@H](c5ccoc5)OC(=O)[C@H]5O[C@]543)[C@]21C (stereo partly drawn),red/green cell ratio (normalised),[1],0.93 (inactive)
same,normalised cell number,[1]; [21],0.94
same,normalised cell number,[1]; [22],0.87
CCCCCC1C(=O)CCC1CC(=O)O (stereo not drawn),red/green cell ratio (normalised),[1],0.91 (inactive)
same,normalised cell number,[1]; [21],0.07
same,normalised cell number,[1]; [22],0.07
Cn1c(=O)[nH]c(=O)c2[nH]cnc21,red/green cell ratio (normalised),[1],0.93 (inactive)
same,normalised cell number,[1]; [21],1.22
same,normalised cell number,[1]; [22],1.13
COc1ccc2c(c1)OCC(Cc1ccc(OC)c(O)c1)C2=O (stereo not drawn),red/green cell ratio (normalised),[1],0.88 (inactive)
same,normalised cell number,[1]; [21],0.74
same,normalised cell number,[1]; [22],0.65
COc1ccc(-c2oc3ccccc3c(=O)c2O)cc1OC,red/green cell ratio (normalised),[1],0.86 (inactive)
same,normalised cell number,[1]; [21],1.06
same,normalised cell number,[1]; [22],0.91
CCc1ccc2c(O)c3c(cc2c1C(=O)OC)C(=O)c1c(O)ccc(O)c1C3=O,red/green cell ratio (normalised),[1],0.83 (inactive)
same,normalised cell number,[1]; [21],1.11
same,normalised cell number,[1]; [22],0.92
COc1cc(C(C)=O)cc(OC)c1O,red/green cell ratio (normalised),[1],1.05 (inactive)
same,normalised cell number,[1]; [21],0.87
same,normalised cell number,[1]; [22],0.91
CC(CCc1ccc(O)cc1)NCCc1ccc(O)c(O)c1 (stereo not drawn),fluorescence slope change,[2],19.4% (inactive)
COc1c2ccoc2nc2c(OC)c(OCC(O)C(C)(C)O)ccc12 (stereo not drawn),fluorescence slope change,[2],3.7% (inactive)
NC(=O)c1cccc(N)c1,outcome,[3],inactive
C[C@@]12C(=O)OC(=O)[C@]1(C)[C@H]1CC[C@@H]2O1,AC50,[3],2.95 µM (active)
Nc1ccn([C@@H]2O[C@H](CO)[C@@H](O)[C@H]2O)c(=O)n1,outcome,[3],inactive
same,outcome,[4],inactive
same,outcome,[5],inactive
same,outcome,[6],inactive
same,outcome,[7],inactive
O=C(O)c1cc(=O)c2ccccc2[nH]1,inhibition,[8],-5.47%
same,period change,[9],0.025 h (inactive)
same,inhibition,[10],-6% (inactive)
same,fluorescence ratio (interference),[11],1 (inactive)
same,remaining activity,[12],94.6% (inactive)
same,outcome,[13],inactive
C=C1CC[C@@H]2[C@](C)(CO)[C@H](O)CC[C@@]2(C)[C@@H]1C/C=C1/C(=O)OC[C@H]1O,AC50,[14],16.6 µM (active)
same,AC50,[3],20.9 µM (active)
same,AC50,[4],11.8 µM (active)
same,AC50,[6],14.8 µM (active)
same,IC50,[7],20.9 µM (active)
COc1cccc(OC)c1OCCNCC1COc2ccccc2O1 (stereo not drawn),period change,[9],0.335 h (inactive)
same,inhibition,[10],-1% (inactive)
same,fluorescence ratio (interference),[11],1 (inactive)
same,remaining activity,[12],108% (inactive)
same,outcome,[13],inactive
C=C(C)[C@@H]1CC[C@]2(C(=O)O)CC[C@]3(C)[C@H](CC[C@@H]4[C@@]5(C)CC[C@H](O)C(C)(C)[C@@H]5CC[C@]43C)[C@@H]12,AC50,[14],20.9 µM (active)
same,AC50,[4],14.8 µM (active)
same,outcome,[5],inactive
same,outcome,[6],inactive
same,outcome,[7],inactive
COc1ccc(CCC(=O)c2c(O)cc(O[C@@H]3O[C@H](CO)[C@@H](O)[C@H](O)[C@H]3O[C@@H]3O[C@@H](C)[C@H](O)[C@@H](O)[C@H]3O)cc2O)cc1O,outcome,[5],inactive
COc1c(O)cc2c(c1O)[C@@H]1O[C@H](CO)[C@@H](O)[C@H](O)[C@H]1OC2=O,outcome,[5],inactive
CC(C)(S)[C@@H](N)C(=O)O,outcome,[14],inactive
same,outcome,[3],inactive
same,outcome,[4],inactive
same,outcome,[5],inactive
same,outcome,[6],inactive
same,outcome,[7],inactive
COc1cc([C@@H]2c3cc4c(cc3[C@@H](O[C@@H]3O[C@@H]5CO[C@@H](c6cccs6)O[C@H]5[C@H](O)[C@H]3O)[C@H]3COC(=O)[C@H]23)OCO4)cc(OC)c1O,AC50,[14],0.332 µM (active)
same,AC50,[4],5.9 µM (active)
same,AC50,[6],9.34 µM (active)
same,inhibition,[15]; at 0.5 µM,5.54% (inactive) and 23.7% (inactive)
same,inhibition,"[15]; measured here: combination with BGB at IC20, at 0.5 µM",22% and 28.7%
same,inhibition,"[15]; measured here: combination with cisplatin at IC20, at 0.5 µM",-12.5% and 10.8%
same,inhibition,[16]; at 0.5 µM,96.4% (active) and 98.5% (active)
same,inhibition,"[16]; measured here: combo with BGB at IC20, at 0.5 µM",94.6% and 97.5%
same,inhibition,"[16]; measured here: combo with cisplatin at IC20, at 0.5 µM",96.6% and 99.1%
same,inhibition,[17]; at 0.5 µM,18.6% (inactive) and 46.3% (inactive)
same,inhibition,"[17]; measured here: inhibition with BGB combination, at 0.05 µM",-23.8% and 2.23%
same,inhibition,"[17]; measured here: inhibition with cisplatin combination, at 0.05 µM",-2.66% and 12.3%
same,inhibition,[18]; at 0.5 µM,-16.4% (inactive) and -13.1% (inactive)
same,inhibition,"[18]; measured here: combination with cisplatin, at 0.5 µM",-12.1% and -0.448%
same,inhibition,"[18]; measured here: combination with cisplatin, at 5 µM",-6.88% and 18.4%
same,inhibition,"[19]; BGB combination, concentration series, at 5 µM",94.5% and 109%
same,inhibition,[19]; at 0.5 µM,16.2% (inactive) and 36.5% (inactive)
same,inhibition,"[19]; cisplatin combination, concentration series, at 5 µM",117% and 124%
same,inhibition,[20]; at 0.5 µM,47.8% (inactive) and 52.6% (inactive)
same,inhibition,"[20]; measured here: combo with BGB IC20, at 0.5 µM",42.5% and 54.3%
same,inhibition,"[20]; measured here: combo with cisplatin IC20, at 0.5 µM",28% and 33.1%
C[C@H]1C[C@H]2[C@@H]3CCC4=CC(=O)C=C[C@]4(C)[C@@]3(F)[C@@H](O)C[C@]2(C)[C@@]1(O)C(=O)CO,fluorescence slope change,[2],18% (inactive)
same,outcome,[5],inactive
COC1=C(OC)C(=O)C(C/C=C(\C)CC/C=C(\C)CC/C=C(\C)CC/C=C(\C)CC/C=C(\C)CC/C=C(\C)CC/C=C(\C)CC/C=C(\C)CC/C=C(\C)CCC=C(C)C)=C(C)C1=O,outcome,[5],inactive
